Laboratory results reported in PubChem BioAssay (NCATS).
Where “and” joins values, the source holds several entries; their conditions need not be identical. Equal entries are not always repeated. Records with an inconclusive call do not appear. Calls of active or inactive are those of the source. Unless noted, calls come from the whole dose curve; as a rule, active = well fitted curve in the direction sought with a large enough effect; inconclusive = small, poorly fitted or top-dose-only effect, or another doubt; inactive = no such curve, though single readings can be large; an effect the other way counts as inactive or inconclusive.

How the values were obtained:
[1] = Cell Viability - BJ (AID 421; calls by dose curve;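 note: potency is the fitted concentration of half-maximal effect; cells exposed to compound for 40 hours at 37 °C before readout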); conditions: BJ fibroblast viability, qHTS
Outline: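 Normal human BJ foreskin fibroblasts, 1500/well in complete medium, treated 40 hr at 37 °C. Cellular ATP by CellTiter-Glo luminescence; normalized to DMSO and 100 uM tamoxifen, AC50 from Hill fit.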

[2] = Cell Viability - SK-N-SH (AID 435; calls by dose curve;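 note: potency is the fitted concentration of half-maximal effect; compound exposure lasted 40 h at 37 °C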); conditions: SK-N-SH neuroblastoma cell viability qHTS
Outline: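 Human neuroblastoma line, 40 h exposure at 37 °C, ATP quantified via luciferase luminescence; DMSO and 100 uM tamoxifen define 0 and 100% inhibition for AC50 fitting.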

[3] = molecular target: Mitogen-activated protein kinase 10 (Mus musculus) (UniProt Q61831); assay: JNK3 AlphaScreen Assay (AID 530; active = well fitted curve in either direction with a large enough effect, not every such curve was filed as active;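 note: kinase came from lysate of stimulated human HepG2 cells; signal reports phosphorylation of biotinylated GST-cJun 1-79 at Ser73 with 10 µM ATP; % is set by controls: 0 for no effect and ±100 for the full control effect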); conditions: JNK3 lysate, c-Jun phosphorylation; series mostly up to 57.1 µM
Outline: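 Activity was read by AlphaScreen after JNK3-containing HepG2 lysate (cytokine pre-activated) phosphorylated biotinylated GST-cJun with 10 uM ATP at room temperature. Phospho-Ser73 cJun antibody with Protein-A acceptor beads provided detection.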

[4] = Cell Viability - NIH 3T3 (AID 541); conditions: NIH 3T3 cell viability, qHTS; activity change, negative = cytotoxicity: at 92.2 µM (top of the series);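 note: cells exposed to compound for 40 hours; nearly all actives have a fitted effect of over 25% in size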; note: potency is the fitted concentration of half-maximal effect;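 for activity change, negative = cytotoxicity: plate controls were DMSO alone for no effect and tamoxifen positive control for full effect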
Outline: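 Cells seeded at 1000/well, rested 5 hr at 37 °C, then dosed and incubated 40 hr at 37 °C. CellTiter-Glo added, 20 min room temperature, luminescence read. AC50 by Hill fit.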

[5] = Cell Viability - Mesenchymal (AID 546); conditions: mesenchymal cells viability, qHTS; activity change, negative = cytotoxicity: at 91.7 µM (top of the series);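 note: cells exposed to compound for 40 hours before reading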; note: potency is the fitted concentration of half-maximal effect
Outline: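 Human renal mesenchymal cells (glomerulus-derived), 1000 cells/well, 5 hr 37 °C pre-incubation; compound 40 hr, 37 °C; CellTiter-Glo, 20 min RT; luminescence; AC50 via Hill equation.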

[6] = Cellular Toxicity (caspase-3) HepG2 (AID 654); conditions: HepG2 caspase-3 activation, luminescence, 0% = DMSO only, 100% = tamoxifen; series mostly up to 92.2 µM;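 note: cells exposed to compound for 16 hours before reading; 0% = DMSO alone and 100% = caspase signal from 100 µM tamoxifen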
Outline: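 Caspase 3/7 activation in HepG2 is measured as rising luminescence after a 16 hr treatment at 37 °C. Values are scaled between DMSO basal and 100 uM tamoxifen, and AC50 is fitted with the Hill equation.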

[7] = Cellular Toxicity (caspase-3) HUV-EC-C (AID 656); conditions: HUV-EC-C cells, caspase-3 activation (apoptosis), vehicle = 0, 100 µM tamoxifen = 100%; series mostly up to 92.2 µM
Outline: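 Concentration-dependent caspase 3/7 induction was assessed in HUV-EC-C cells exposed for 16 hours. Data scaled between DMSO and tamoxifen (100 uM) controls.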

[8] = Cellular Toxicity (caspase-3) BJ (AID 658); conditions: BJ fibroblasts, luminescence, normalized: DMSO 0%, staurosporine 100%; series mostly up to 91.7 µM
Outline: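 qHTS, BJ fibroblasts, 1000 cells/well; 5 hr preincubation, 16 hr compound, 37 °C; Caspase-Glo 3/7 reagent, 1 hr RT; luminescence. DMSO = 0%, 10 uM staurosporine = 100%. Hill-equation AC50.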

[9] = Cellular Toxicity (caspase-3) MRC-5 (AID 659); conditions: MRC-5 cells, luminescence, normalized: DMSO 0%, 10 µM staurosporine 100%; series mostly up to 91.7 µM
Outline: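 MRC-5 fibroblasts, 1500/well; 16 h cpd, 37 °C; Caspase-Glo 3/7, 1 h RT; lumi read. Norm: DMSO = 0%, 10 uM staurosporine = 100%. Hill-fit AC50 from qHTS conc-response.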

[10] = Cellular Toxicity (caspase-3) Mesangial (AID 660); conditions: mesangial cells, normalized: DMSO 0%, 100 µM tamoxifen 100%; series mostly up to 91.7 µM;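 note: combined caspase 3 and 7 activity read by Caspase-Glo luminescence; cells exposed to compound for 16 h before the caspase read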
Outline: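 Seed cells derived from normal human renal glomeruli, incubate 5 h, add compounds across concentrations and incubate 16 h at 37 °C. Caspase 3/7 activation is then quantified by luciferase light, with AC50 derived by Hill modeling.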

[11] = Cellular Toxicity (caspase-3) Hek293 (AID 664); conditions: HEK293 caspase-3 activation, DMSO = 0%, 100 µM tamoxifen = 100%; series mostly up to 92.2 µM;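 note: cells exposed to compound for 16 h at 37 °C before readout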
Outline: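 qHTS, HEK293 (human embryonic kidney), 16 h cpd exposure in complete medium. Caspase-3/7 activation = luminescence increase; normalized to DMSO/100 uM tamoxifen; Hill-fit AC50.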

[12] = MultiTox-Fluor Cytotoxicity Assay - LYMP1-003 - Live Cells (AID 962); conditions: LYMP1-003 lymphoblastoid cells, MultiTox-Fluor live-cell protease fluorescence; series mostly up to 92.2 µM;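 note: cells exposed to compound for 16 hours at 37 °C; 0% = DMSO only and full loss = 92 µM tetraoctylammonium bromide; cytotoxic hits lower the live-cell protease signal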
Outline: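 Acute cytotoxicity is scored as a drop in live-cell protease activity in human lymphoblastoid LYMP1-003 cells after 16 hr compound exposure at 37 C. AC50 values come from Hill-equation modelling of concentration-response data.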

[13] = Cell Viability - LYMP1-003 - Assay at 40 hr (AID 964); conditions: LYMP1-003 lymphoblastoid viability; series mostly up to 92.2 µM; note: nearly all actives have a fitted effect of over 60% in size; note: potency is the fitted concentration of half-maximal effect
Outline: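 Luminescent ATP signal (CellTiter-Glo) served as the viability read-out after 40 hr compound treatment of human lymphoblastoid LYMP1-003 cells at 37 C. Decreases in ATP were fitted with the Hill equation to give AC50.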

[14] = Cell Viability - LYMP2-011 (AID 969); conditions: LYMP2-011 lymphoblastoid cells viability; series mostly up to 92.2 µM; note: nearly all actives have a fitted effect of over 60% in size; note: potency is the fitted concentration of half-maximal effect
Outline: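 In this qHTS cytotoxicity format, compounds are tested across concentrations on human lymphoblastoid cells in complete medium for 24 hours at 37 C. Viability is taken as cellular ATP measured by luciferase luminescence.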

[15] = Cell Viability - LYMP2-013 (AID 970); conditions: LYMP2-013 lymphoblastoid cells viability; series mostly up to 92.2 µM;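 note: cells exposed to compound for 24 h at 37 °C; nearly all actives have a fitted effect of over 55% in size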; note: potency is the fitted concentration of half-maximal effect
Outline: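 Cytotoxicity is scored as a concentration-dependent drop in intracellular ATP in human lymphoblastoid cells after 24 hr compound exposure at 37 C. ATP is quantified by luciferase luminescence, and AC50 values come from Hill-equation modeling.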

[16] = Cell Viability - LYMP2-017 (AID 972); conditions: LYMP2-017 lymphoblastoid cell viability; series mostly up to 92.2 µM; note: nearly all actives have a fitted effect of over 55% in size; note: potency is the fitted concentration of half-maximal effect; for activity change, negative = cytotoxicity: % is set by controls: 0 for no effect and ±100 for the full control effect
Outline: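 Cytotoxicity is scored as a concentration-dependent drop in cellular ATP in a human lymphoblastoid line after 24 hr treatment at 37 C. Values are AC50s from Hill-equation modelling.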

[17] = Cell Viability - LYMP2-010 (AID 981); conditions: LYMP2-010 lymphoblastoid cell viability, qHTS; series mostly up to 92.2 µM; note: nearly all actives have a fitted effect of over 55% in size; note: potency is the fitted concentration of half-maximal effect
Outline: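 Steps: seed 2500 LYMP2-010 cells per well; incubate 5 hr at 37 C; add compound; incubate 24 hr at 37 C; add CellTiter-Glo, wait 30 min at room temperature; read luminescence. Concentration-response fitted to Hill equation for AC50.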

[18] = Cell Viability - LYMP2-012 (AID 982); conditions: LYMP2-012 lymphoblastoid cell viability qHTS; series mostly up to 92.2 µM;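 note: cellular ATP by luciferase luminescence where a drop means cytotoxicity; cells exposed to compound for one day before reading; nearly all actives have a fitted effect of over 55% in size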; note: potency is the fitted concentration of half-maximal effect;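 for activity change, negative = cytotoxicity: 0% = DMSO only and full loss = 92 µM tetraoctylammonium bromide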
[19] = qHTS Assay for Identification of Small Molecule Inducers of Hypoxia Response (AID 2120; active = well fitted curve in the direction sought with a large enough effect in the signal ratio, with a control signal flat, not every such curve was filed as active; the % refers to the signal ratio; note: 0% is about no effect); conditions: hypoxia response reporter cells, beta-lactamase ratio readout; series mostly up to 104 µM
Outline: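 Cell-based qHTS for reporter induction: hypoxia response element controlled beta-lactamase in ME-180 cells. Compounds incubated 17 h at 37 degrees C; activity from blue/green (460/530 nm) ratio, inducers ranked by AC50.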

[20] = molecular target: Peroxisome proliferator-activated receptor alpha (Homo sapiens) (UniProt Q07869); assay: qHTS assay for small molecule agonists of the peroxisome proliferator-activated receptor alpha (PPARalpha) signaling pathway (AID 651778); conditions: PathHunter PPARalpha complementation, chemiluminescence, 6 h; max response: stronger effect = higher value; note: % of control where 0% means no effect
Outline: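 Enzyme-fragment complementation assay in which ligand-bound PPARalpha translocates and forms an active enzyme that generates chemiluminescence. Cells were plated overnight, exposed to compound for 6 hr at 37 C, and then given detection reagent for 60 min at room temperature.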

Sequence of Peroxisome proliferator-activated receptor alpha (Homo sapiens) (Q07869 whole entry, looked up, the tested form may be a part): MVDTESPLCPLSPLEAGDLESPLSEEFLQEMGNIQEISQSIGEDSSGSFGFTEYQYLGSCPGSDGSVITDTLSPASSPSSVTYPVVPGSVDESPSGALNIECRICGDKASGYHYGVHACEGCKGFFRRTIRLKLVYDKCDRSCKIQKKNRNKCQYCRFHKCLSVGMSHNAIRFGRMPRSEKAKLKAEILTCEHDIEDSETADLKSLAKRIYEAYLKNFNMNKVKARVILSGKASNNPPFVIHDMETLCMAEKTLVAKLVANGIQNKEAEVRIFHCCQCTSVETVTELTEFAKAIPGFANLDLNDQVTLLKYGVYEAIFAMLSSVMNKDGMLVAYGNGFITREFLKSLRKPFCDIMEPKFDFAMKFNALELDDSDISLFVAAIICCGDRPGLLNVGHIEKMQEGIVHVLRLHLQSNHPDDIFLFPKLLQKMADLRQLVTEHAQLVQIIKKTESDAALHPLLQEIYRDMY

CC1=CC(C)(C)Nc2ccccc21
inactive: Potency [1] > 92 µM | Potency [2] > 92 µM | Potency [3] | Potency [4] | activity change, negative = cytotoxicity [5] 16.2% and 9.84% | outcome [6] | outcome [7] | outcome [8] | outcome [9] | outcome [10] | outcome [11] | Potency [12] | Potency [13] | Potency [14] | Potency [15] | Potency [16] | Potency [17] | Potency [18] | outcome [19] | max response [20] 2.08% and -3.28%

NC1=NC(S)C2N=CN=C2N1 (stereo not given)
inactive: Potency [3] | outcome [6] | outcome [7] | outcome [8] | outcome [9] | outcome [10] | outcome [11] | Potency [12] | outcome [19] | max response [20] -3.14%
active: Potency [1] 0.218 µM | Potency [2] 0.182 µM | Potency [4] 0.158 µM | Potency [5] 0.251 µM | Potency [13] 1.58 µM | Potency [14] 20 µM | Potency [15] 20 µM | Potency [16] 12.6 µM | Potency [17] 12.6 µM | Potency [18] 7.94 µM

c1ccc2c(c1)[nH]c1ccccc12
inactive: Potency [1] > 92 µM | Potency [2] > 92 µM | Potency [3] | Potency [4] | activity change, negative = cytotoxicity [5] -7.62% | outcome [6] | outcome [7] | outcome [8] | outcome [9] | outcome [10] | outcome [11] | Potency [12] | Potency [13] | Potency [14] | Potency [15] | Potency [16] | Potency [17] | Potency [18] | outcome [19] | max response [20] 5.12% and 0.259%

CCC(O)OC(O)CC (stereo not given)
inactive: Potency [1] > 92 µM | Potency [2] > 92 µM | Potency [3] | Potency [4] | activity change, negative = cytotoxicity [5] 7.91% and -0.346% | outcome [6] | outcome [7] | outcome [8] | outcome [9] | outcome [10] | outcome [11] | Potency [12] | Potency [13] | Potency [14] | Potency [15] | Potency [16] | Potency [17] | Potency [18] | outcome [19] | max response [20] -0.587% [middle of 4 runs]

CCCN(CCC)C(=O)SCC
inactive: Potency [1] > 92 µM | Potency [2] > 92 µM | Potency [3] | Potency [4] | activity change, negative = cytotoxicity [5] 5.65% | outcome [6] | outcome [7] | outcome [8] | outcome [9] | outcome [10] | outcome [11] | Potency [12] | Potency [13] | Potency [14] | Potency [15] | Potency [16] | Potency [17] | Potency [18] | outcome [19] | max response [20] -2.51% and -1.87%

Cc1ccc([N+](=O)[O-])cc1N
inactive: Potency [1] > 92 µM | Potency [2] > 92 µM | Potency [3] | Potency [4] | activity change, negative = cytotoxicity [5] -1.39% | outcome [6] | outcome [7] | outcome [8] | outcome [9] | outcome [10] | outcome [11] | Potency [12] | Potency [13] | Potency [14] | Potency [15] | Potency [16] | Potency [17] | Potency [18] | outcome [19] | max response [20] -4.31% and -1.18%
